Assay outcomes as filed in PubChem BioAssay.
C8 TRAIL sens = viability loss with TRAIL in NB7+C8 cells, primary screen, TRAIL sensitizer project, cell-based, ATPlite luminescence; AID 624354, 2012; actives 1% (n = 360,000); inhibition (viability loss, TRAIL sensitization), % at 10 µM;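 active = compounds causing at least 50% loss of cell viability in the single-dose screen, relative to plate controls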
SENP8 block-1 = SENP8 protease inhibitors, primary screen, biochemical, luminescence; inhibition, % at 10 µM; AID 2540, 2010; purified SENP8, Z-RLRGG-aminoluciferin cleavage; actives 1.2% (n = 330,000); Sentrin-specific protease 8 (Homo sapiens), Q96LD8; in the data active = inhibition above about 50%
SENP6 block = SENP6 protease inhibitors, primary screen, biochemical, luminescence, uHTS; Sentrin-specific protease 6 (Homo sapiens), Q9GZR1; Recombinant SENP6 catalytic domain, aminoluciferin luminescence; inhibition, % at 10 µM; actives 1.8% (n = 330,000);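 active = inhibition above about 50% at the single tested dose, limit read from the data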
Target sequence (Q9GZR1 628-1112 limits assumed): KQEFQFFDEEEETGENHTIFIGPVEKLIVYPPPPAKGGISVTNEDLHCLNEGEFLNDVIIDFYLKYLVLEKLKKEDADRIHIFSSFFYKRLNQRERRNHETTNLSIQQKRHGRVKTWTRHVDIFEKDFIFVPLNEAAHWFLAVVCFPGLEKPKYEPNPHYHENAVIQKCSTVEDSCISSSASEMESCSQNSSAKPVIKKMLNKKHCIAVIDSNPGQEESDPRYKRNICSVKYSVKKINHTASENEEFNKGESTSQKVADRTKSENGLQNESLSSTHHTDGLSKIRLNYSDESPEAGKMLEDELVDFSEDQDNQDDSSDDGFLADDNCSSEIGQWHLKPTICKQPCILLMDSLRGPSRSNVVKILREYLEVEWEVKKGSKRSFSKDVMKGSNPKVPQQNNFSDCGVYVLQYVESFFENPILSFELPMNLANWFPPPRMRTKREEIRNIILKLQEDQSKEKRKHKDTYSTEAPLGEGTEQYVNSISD
PPC-1+TRAIL kill = compounds killing PPC-1 cancer cells with TRAIL present, primary screen, TRAIL potentiator project, ATPLite luminescence, uHTS; PPC-1 cells + TRAIL, ATPLite viability luminescence; cell killing (% activity), % at 4 µM or 5 µM; actives 0.41% (n = 220,000); AID 1443, 2008;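 active = cell killing above 50% in the first pass at 4 µM, then a duplicate retest at 5 µM averaging 50% or more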
SENP8 block-2 = human SENP8 protease inhibitors, primary screen, biochemical, fluorescence, Nedd8 protein substrate, uHTS; Sentrin-specific protease 8 (Homo sapiens), Q96LD8; actives 0.64% (n = 360,000); inhibition, % at 20 µM; recombinant SENP8; in the data active = inhibition mostly above about 40%, no sharp cut-off; inactive = mostly below about 27%
SENP7 block = SENP7 protease inhibitors, primary screen, biochemical, luminescence, uHTS | inhibition, % at 5 µM | actives 1.5% (n = 330,000) | Sentrin-specific protease 7 (Homo sapiens), Q9BQF6 | recombinant SENP7, Z-RLRGG-aminoluciferin luminescence, 40 min;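 active = inhibition above about 50% at the single test dose, limit read from the data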
Each line names hits and unclear results; the compound was inactive in the other large screens. Only some compounds are listed: those with a hit (about 3% of all), similar ones and a draw of the others.

O=C(CN1C(=O)c2ccccc2S1(=O)=O)c1ccc(F)cc1	none
O=C1C=C(O)c2cccc(O)c2C1=O	SENP6 block 66, SENP8 block-2 45
Cc1ccc(NC(=O)CSc2nn(-c3ccccc3)c(=S)s2)cc1S(=O)(=O)N(C)C	C8 TRAIL sens 66
O=C(O)c1cccc(NC(=O)c2ccc3c(c2)C(=O)N(Cc2ccco2)C3=O)c1	SENP8 block-1 84.1, SENP6 block 88.8, SENP7 block 88.1
COc1ccccc1CC(=O)NNS(=O)(=O)c1ccc([N+](=O)[O-])cc1	none
Cc1ccc(C(O)c2ncc(-c3ccccc3C(F)(F)F)[nH]2)cc1F (configuration not stated)	none (no result: SENP8 block-1, SENP6 block, PPC-1+TRAIL kill, SENP7 block)
O=C(COc1ccc2ccccc2c1Br)Nc1ncn[nH]1	C8 TRAIL sens 62.1
CN(C)c1ccc(Cc2ccc(N(C)C)cc2)cc1	SENP8 block-2 30 (no result: SENP8 block-1, SENP6 block, PPC-1+TRAIL kill, SENP7 block)
O=C(COc1ccc(F)cc1Br)NCc1nnc2ccccn12	none (no result: PPC-1+TRAIL kill)
O=C(Cc1coc2ccc3ccccc3c12)N1CCc2ccccc21	none
O=C(CCl)N(Cc1ccccc1)c1ccccc1	C8 TRAIL sens 96
Cc1[nH]n(-c2ccccc2)c(=O)c1C(C[N+](=O)[O-])c1ccc(Cl)cc1 (configuration not stated)	SENP8 block-2 45
Cc1ccc(S(=O)(=O)n2ccc(=O)[nH]2)cc1	none
NC(=O)c1ccsc1NC(=O)c1coc2ccccc2c1=O	C8 TRAIL sens 52, SENP8 block-1 66, SENP6 block 83, SENP7 block 79
CC(C)c1ccc2[nH]c(O)c(N=NC(=O)c3cccc(S(=O)(=O)Nc4cccc(Cl)c4)c3)c2c1	C8 TRAIL sens 50.0
CSC(=Nc1ccccc1)N=C(SCc1ccccc1)N(C)C	C8 TRAIL sens 90.9 (no result: SENP8 block-1, SENP6 block, PPC-1+TRAIL kill, SENP7 block)
COc1cc2nn(-c3ccccc3N)nc2cc1OC	none (no result: SENP8 block-1, SENP6 block, PPC-1+TRAIL kill, SENP7 block)
CC(C)N(C(=O)CSc1ccc(S(=O)(=O)N2CCCCC2)cn1)c1ccccc1	none (no result: PPC-1+TRAIL kill)
Oc1ccc(Br)cc1C=Nc1ccc(Cl)cc1	none
CCc1ccc(C(C#N)=CC=Cc2ccccc2)cc1	none (no result: SENP8 block-1, SENP6 block, PPC-1+TRAIL kill, SENP7 block)
CCCN1C(=O)/C(=C\C=C2/C=CN(CC)c3ccccc32)SC1=S	SENP8 block-2 55
CCOC(=O)N1CCC(N2C(=O)c3ccc(C(=O)Nc4ccc(OC)c(OC)c4)cc3C2=O)CC1	SENP8 block-2 13 (no result: PPC-1+TRAIL kill)
O=C1NNC(c2ccccc2)=N/C1=C\c1ccccc1Cl	SENP8 block-2 117.2 (no result: SENP8 block-1, SENP6 block, SENP7 block)
CNC(=O)COC(=O)c1cc(F)c(F)cc1Cl	none
Cc1cc(Oc2ccc(=O)[nH]n2)nc(Cl)n1	none
Cc1noc2ncnc(Sc3ccccc3Cl)c12	none
CC1CCC(NC(=O)C(Cc2ccccc2)n2cccc2)CC1 (configuration not stated)	none
O=C(Nc1ccc(OCC(=O)N2CCOCC2)cc1)Nc1cccc(Cl)c1	none
Nc1c(C(=O)Nc2nc3ccccc3s2)sc2nc(-c3cccs3)ccc12	C8 TRAIL sens 95.9
Oc1ccc(N=Nc2ccc3c(c2)OCCO3)c2cccnc12	SENP8 block-2 40
COc1cccc(-c2nc(N3CCCCC3C)c3ccccc3n2)c1O (configuration not stated)	SENP8 block-2 47.4
O=C(NC(=S)Nc1cccnc1)c1cccs1	none
COc1ccc(C(=O)Nc2ccc3c(c2)C(=O)NC3=O)cc1	none (no result: PPC-1+TRAIL kill)
Cc1cccc(-n2ncc3c(N4CCCC4)ncnc32)c1	C8 TRAIL sens 80
COc1ccc(C)c2sc(N(CCCN(C)C)C(=O)c3ccc(S(=O)(=O)N4CCc5ccccc5C4)cc3)nc12	C8 TRAIL sens 93 (no result: SENP8 block-1, SENP6 block, PPC-1+TRAIL kill, SENP7 block)
Cn1c(C(=O)N[C@@H](C(=O)O)c2ccccc2)cc2cc(F)ccc21	none (no result: PPC-1+TRAIL kill)
COc1ccc(NC(=O)Nc2cccc3c2O[C@@H](CN(C)S(=O)(=O)c2cn(C)cn2)[C@@H](C)CN([C@H](C)CO)C3=O)cc1	none (no result: PPC-1+TRAIL kill)
OCCC1CN(Cc2cccn2-c2cccnc2)CCN1C1CCCCC1 (configuration not stated)	none
